A number with no mark means an inactive call. No rule for the calls is given here.
Each compound was assayed against Pantothenate synthetase (Mycobacterium tuberculosis (strain ATCC 25618 / H37Rv)) (UniProt P9WIL5) (assay: Recombinant Mtb pantothenate synthetase (PanC) inhibitors, coupled enzyme, confirmatory (AID 375;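 also: 0% = full reaction with vehicle and 100% = no enzyme background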)). Conditions: coupled enzyme assay; at 10 µM, stronger effect = higher value.
Pantothenate synthetase (Mycobacterium tuberculosis (strain ATCC 25618 / H37Rv)), sequence (P9WIL5 whole entry, looked up): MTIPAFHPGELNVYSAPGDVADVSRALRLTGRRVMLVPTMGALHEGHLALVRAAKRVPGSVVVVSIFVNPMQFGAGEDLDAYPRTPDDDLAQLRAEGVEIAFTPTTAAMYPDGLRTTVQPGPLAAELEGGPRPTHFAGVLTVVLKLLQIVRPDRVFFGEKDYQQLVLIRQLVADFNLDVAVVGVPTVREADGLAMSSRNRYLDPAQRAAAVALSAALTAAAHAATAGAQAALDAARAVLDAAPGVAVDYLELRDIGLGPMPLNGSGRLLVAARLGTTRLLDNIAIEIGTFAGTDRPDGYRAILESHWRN

| SMILES | inhibition |
| --- | --- |
| CCOC(=O)N1CCN(C(=O)c2n[nH]c(=O)c3ccccc23)CC1 | 2% |
| Cc1ccc(NC(=O)C2CCCN(S(=O)(=O)c3cnc[nH]3)C2)cc1F (stereo not given) | 0% |
| COC(=O)Cn1cnc2sc(C)c(S(=O)(=O)N3CCC(C)CC3)c2c1=O | 4% |
| CCCCOc1ccc(C(=O)N2CCC(C)CC2)cc1 | 0% |
| CCOc1cc(-c2nc3ccccn3c2NCC2CCCO2)ccc1O (stereo not given) | 0% |
| C=CCN1C(=O)CS/C1=N/c1nccs1 | 0% |
| COc1ccccc1NC(=O)C1(C)Cc2ccccc2C(=O)O1 (stereo not given) | 0% |
| Cc1ccc(N2C(=O)c3ccccc3C2Nc2cccnc2)nc1 (stereo not given) | 1% |
| N#Cc1ccc(CSc2nnc(-c3cnccn3)o2)cc1 | 5% |
| Cn1nc(C(=O)NC2CCCCCC2)ccc1=O | 0% |
| COc1cccc(-c2csc(N3CCN(CC(=O)Nc4ccc5c(c4)OCO5)CC3)n2)c1 | 0% |
| Cc1nc2ncnn2c(N2CCC(C(=O)NCC3CCCO3)CC2)c1Cc1ccccc1 (stereo not given) | 0% |
| CCOc1cc(C(=O)N(C)Cc2cc3ccccc3[nH]c2=O)cc(OCC)c1OCC | 7% |
| CCOC(=O)C1=C(C)OC(N)=C(C#N)C1c1ccoc1 (stereo not given) | 0% |
| OC(CNCC1COc2ccccc2O1)COCc1cccs1 (stereo not given) | 0% |
| CCn1c(Cc2ccccc2)nnc1SCC(=O)Nc1cc(C)on1 | 0% |
| Oc1ccccc1C1=Nc2nc3ccccc3n2C(c2ccccc2)C1 (stereo not given) | 0% |
| CCSc1cc(C2C(C(=O)OC)=C(C)NC3=C2C(=O)CCC3)c(C)o1 (stereo not given) | 0% |
| OC1C=CSc2nc3ccccc3n21 (stereo not given) | 0% |
| CCN1CCN(c2nc(C)nc3c2sc(=S)n3C)CC1 | 0% |

| SMILES | inhibition |
| --- | --- |
| COc1cc(C(=O)NCCc2ccc3c(c2)OCCO3)ccc1OCC(=O)N1CCOCC1 | 2% |
| C=CCn1c(SCC(=O)Nc2cccc(OC)c2)nnc1-c1cccnc1 | 0% |
| CCOC(=O)c1ccc(CNC(=O)C(Cc2c[nH]c3ccccc23)NC(C)=O)o1 (stereo not given) | 3% |
| C=CCN(CC=C)C(=O)c1ccncc1 | 0% |
| COc1ccc2c(c1OC)C(=O)OC2Nn1cncn1 (stereo not given) | 2% |
| C=C(C)COc1ccc(-c2nc(N)ncc2-c2ccc(OC)cc2)c(O)c1 | 2% |
| CCOC(=O)C(NC(=O)c1ccccc1)(Nc1cc(C)on1)C(F)(F)F (stereo not given) | 0% |
| CCN1CCN(C(=O)c2oc(=O)c3ccccc3c2-c2ccc(C)cc2)CC1 | 0% |
| CN(c1ccccc1C(=O)NCC1CCCO1)S(C)(=O)=O (stereo not given) | 2% |
| CCc1ccccc1NC(=O)C(CC)Sc1nc2cc3c(cc2c(=O)n1Cc1ccco1)OCO3 (stereo not given) | 0% |
| O=C(O)c1cc(=O)cc(C(=O)O)[nH]1 | 0% |
| CC(=O)c1cccc(NC(=O)CCOc2ccccc2)c1 | 1% |
| O=C(CN1CCN(c2ncccn2)CC1)Nc1ccccc1-n1cccc1 | 0% |
| O=C(c1ccco1)N1CCN(CC(=O)N(C2CCCCC2)C2CCS(=O)(=O)C2)CC1 (stereo not given) | 2% |
| CCOCCCNC(=O)c1cc2sc(Cl)cc2n1CC | 0% |
| CC(=O)NC(CCS(C)(=O)=O)C(=O)Nc1cc(C)on1 (stereo not given) | 0% |
| CCC1(CC)NC(=O)NC1=O | 0% |
| CCOC(=O)c1cc(-c2ccco2)nc2c1c(C)nn2CCC#N | 0% |
| CCN(CC)C(=O)Cn1c(=O)n(Cc2ccccc2Cl)c2c1c(=O)n(C)c(=O)n2C | 3% |
| O=c1[nH]c2ccc(Br)cc2c(-c2ccccc2)c1N1CCOCC1 | 1% |

Source: PubChem BioAssay
